Laboratory results reported in publication PMC12820563, “FoxP3 forms a head-to-head dimer in vivo and stabilizes its multimerization on adjacent microsatellites”.
In all, about 16,000 sequences were measured (“rpm ratio (pull-down/input)”: median about 0.94, highest 2% from about 1.7 on). The sample holds the highest values, similar sequences and a random draw of the others, so the mix is not that of the screen.

These sequences were tested against T1, MBP-FoxP1dN (Mus musculus, UniProt P58462 326-579) (assay: PD-seq (MBP pull-down with sequencing); 20 mM Tris-HCl pH 7.5, 100 mM NaCl, 1.5 mM MgCl2, 0.4 uM protein, 0.1 uM dsDNA library, 30 min, room temperature, amylose pull-down; high values mean tight binding). Conditions: protein: recombinant; tags: His6-MBP; chain copies: 2; dsDNA, one strand shown.
T1 sequence: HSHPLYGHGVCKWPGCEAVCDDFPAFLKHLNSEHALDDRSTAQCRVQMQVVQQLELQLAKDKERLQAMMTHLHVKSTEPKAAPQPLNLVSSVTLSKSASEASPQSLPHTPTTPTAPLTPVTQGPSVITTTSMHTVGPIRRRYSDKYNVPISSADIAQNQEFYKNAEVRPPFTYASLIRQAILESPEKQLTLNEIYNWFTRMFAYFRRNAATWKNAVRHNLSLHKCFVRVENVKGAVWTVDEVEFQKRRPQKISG
Outline: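 The N-terminus-lacking fragment of mouse FoxP3 or FoxP1 carried a His6-MBP tag and was expressed in E. coli. At 0.4 µM it was incubated with 0.1 µM Klenow-filled degenerate double-stranded DNA library for 30 min at room temperature in Tris pH 7.5 buffer with NaCl and MgCl2, and complexes were caught on amylose resin, washed three times, released with proteinase K, PCR-barcoded and Illumina-sequenced. Binding is reads-per-million enrichment of pull-down over input with replicates pooled.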
In the case of “GATGATTGTTCTCCCAGCTGATGAATTGCATCCCTCGAGTAAACAAATTTTCCTAATCTTTCTGTTCAAGCGCCATCTAC”, the binding signal is reported as 1.46 RPM ratio (pull-down/input).
For “GATGATTGTTCTCCCAGCTGATGAATTGTATTTGTCGAGTAAACAAATTTTCCTAATCTTTCTGTTCAAGCGCCATCTAC”, the binding signal was 2.5 RPM ratio (pull-down/input).
For “GATGATTGTTCTCCCAGCTGATGAATTAACGCGGTCGAGTAAACAAATTTTCCTAATCTTTCTGTTCAAGCGCCATCTAC”, the binding signal was 0.904 RPM ratio (pull-down/input).
“GATGATTGTTCTCCCAGCTGATGAATTATTTACGTCGAGTAAACAAATTTTCCTAATCTTTCTGTTCAAGCGCCATCTAC” was tested, and the binding signal was 2.19 RPM ratio (pull-down/input).
In the case of “GATGATTGTTCTCCCAGCTGATGAATTTGTACTATCGAGTAAACAAATTTTCCTAATCTTTCTGTTCAAGCGCCATCTAC”, the binding signal is reported as 1.22 RPM ratio (pull-down/input).
“GATGATTGTTCTCCCAGCTGATGAATTTTAATCCTCGAGTAAACAAATTTTCCTAATCTTTCTGTTCAAGCGCCATCTAC” was tested, and the binding signal was 0.832 RPM ratio (pull-down/input).
With “GATGATTGTTCTCCCAGCTGATGAATTTACGTCGTCGAGTAAACAAATTTTCCTAATCTTTCTGTTCAAGCGCCATCTAC” the binding signal was 1.25 RPM ratio (pull-down/input).
In the case of “GATGATTGTTCTCCCAGCTGATGAATTATCGGTATCGAGTAAACAAATTTTCCTAATCTTTCTGTTCAAGCGCCATCTAC”, the binding signal is reported as 1.02 RPM ratio (pull-down/input).
“GATGATTGTTCTCCCAGCTGATGAATTGCTGCTGTCGAGTAAACAAATTTTCCTAATCTTTCTGTTCAAGCGCCATCTAC” was tested, and the binding signal was 1.29 RPM ratio (pull-down/input).
With “GATGATTGTTCTCCCAGCTGATGAATTTTATTGATCGAGTAAACAAATTTTCCTAATCTTTCTGTTCAAGCGCCATCTAC” the binding signal was 2.45 RPM ratio (pull-down/input).
“GATGATTGTTCTCCCAGCTGATGAATTACCGGGCTCGAGTAAACAAATTTTCCTAATCTTTCTGTTCAAGCGCCATCTAC” was tested, and the binding signal was 0.841 RPM ratio (pull-down/input).
“GATGATTGTTCTCCCAGCTGATGAATTCTCCGGGTCGAGTAAACAAATTTTCCTAATCTTTCTGTTCAAGCGCCATCTAC” was tested, and the binding signal was 0.759 RPM ratio (pull-down/input).
With “GATGATTGTTCTCCCAGCTGATGAATTGATTGTATCGAGTAAACAAATTTTCCTAATCTTTCTGTTCAAGCGCCATCTAC” the binding signal was 1.54 RPM ratio (pull-down/input).
With “GATGATTGTTCTCCCAGCTGATGAATTGACTAGTTCGAGTAAACAAATTTTCCTAATCTTTCTGTTCAAGCGCCATCTAC” the binding signal was 1.08 RPM ratio (pull-down/input).
“GATGATTGTTCTCCCAGCTGATGAATTAGTCACCTCGAGTAAACAAATTTTCCTAATCTTTCTGTTCAAGCGCCATCTAC” was tested, and the binding signal was 0.877 RPM ratio (pull-down/input).
“GATGATTGTTCTCCCAGCTGATGAATTAATTATATCGAGTAAACAAATTTTCCTAATCTTTCTGTTCAAGCGCCATCTAC” was tested, and the binding signal was 1.11 RPM ratio (pull-down/input).
For “GATGATTGTTCTCCCAGCTGATGAATTAATGTCCTCGAGTAAACAAATTTTCCTAATCTTTCTGTTCAAGCGCCATCTAC”, the binding signal was 0.913 RPM ratio (pull-down/input).
With “GATGATTGTTCTCCCAGCTGATGAATTAGTGTGTTCGAGTAAACAAATTTTCCTAATCTTTCTGTTCAAGCGCCATCTAC” the binding signal was 1.35 RPM ratio (pull-down/input).
“GATGATTGTTCTCCCAGCTGATGAATTAATTACATCGAGTAAACAAATTTTCCTAATCTTTCTGTTCAAGCGCCATCTAC” was tested, and the binding signal was 1.26 RPM ratio (pull-down/input).
With “GATGATTGTTCTCCCAGCTGATGAATTGTTTAGTTCGAGTAAACAAATTTTCCTAATCTTTCTGTTCAAGCGCCATCTAC” the binding signal was 1.94 RPM ratio (pull-down/input).
In the case of “GATGATTGTTCTCCCAGCTGATGAATTTAGGCTATCGAGTAAACAAATTTTCCTAATCTTTCTGTTCAAGCGCCATCTAC”, the binding signal is reported as 0.955 RPM ratio (pull-down/input).
With “GATGATTGTTCTCCCAGCTGATGAATTTACGTCATCGAGTAAACAAATTTTCCTAATCTTTCTGTTCAAGCGCCATCTAC” the binding signal was 1.45 RPM ratio (pull-down/input).
“GATGATTGTTCTCCCAGCTGATGAATTTCAAACATCGAGTAAACAAATTTTCCTAATCTTTCTGTTCAAGCGCCATCTAC” was tested, and the binding signal was 1.18 RPM ratio (pull-down/input).
In the case of “GATGATTGTTCTCCCAGCTGATGAATTTTAAATTTCGAGTAAACAAATTTTCCTAATCTTTCTGTTCAAGCGCCATCTAC”, the binding signal is reported as 0.924 RPM ratio (pull-down/input).
“GATGATTGTTCTCCCAGCTGATGAATTGTTGTTTTCGAGTAAACAAATTTTCCTAATCTTTCTGTTCAAGCGCCATCTAC” was tested, and the binding signal was 3.52 RPM ratio (pull-down/input).
For “GATGATTGTTCTCCCAGCTGATGAATTGCAATCATCGAGTAAACAAATTTTCCTAATCTTTCTGTTCAAGCGCCATCTAC”, the binding signal was 1.48 RPM ratio (pull-down/input).
“GATGATTGTTCTCCCAGCTGATGAATTTTCAATATCGAGTAAACAAATTTTCCTAATCTTTCTGTTCAAGCGCCATCTAC” was tested, and the binding signal was 1.06 RPM ratio (pull-down/input).
With “GATGATTGTTCTCCCAGCTGATGAATTACATGGTTCGAGTAAACAAATTTTCCTAATCTTTCTGTTCAAGCGCCATCTAC” the binding signal was 1.12 RPM ratio (pull-down/input).
In the case of “GATGATTGTTCTCCCAGCTGATGAATTGAGTGGCTCGAGTAAACAAATTTTCCTAATCTTTCTGTTCAAGCGCCATCTAC”, the binding signal is reported as 0.823 RPM ratio (pull-down/input).
In the case of “GATGATTGTTCTCCCAGCTGATGAATTACTTTGGTCGAGTAAACAAATTTTCCTAATCTTTCTGTTCAAGCGCCATCTAC”, the binding signal is reported as 0.952 RPM ratio (pull-down/input).
In the case of “GATGATTGTTCTCCCAGCTGATGAATTTTTTTGCTCGAGTAAACAAATTTTCCTAATCTTTCTGTTCAAGCGCCATCTAC”, the binding signal is reported as 0.948 RPM ratio (pull-down/input).
For “GATGATTGTTCTCCCAGCTGATGAATTGCAAACATCGAGTAAACAAATTTTCCTAATCTTTCTGTTCAAGCGCCATCTAC”, the binding signal was 2.29 RPM ratio (pull-down/input).
“GATGATTGTTCTCCCAGCTGATGAATTTCTTTGCTCGAGTAAACAAATTTTCCTAATCTTTCTGTTCAAGCGCCATCTAC” was tested, and the binding signal was 0.931 RPM ratio (pull-down/input).
“GATGATTGTTCTCCCAGCTGATGAATTTTATATGTCGAGTAAACAAATTTTCCTAATCTTTCTGTTCAAGCGCCATCTAC” was tested, and the binding signal was 0.988 RPM ratio (pull-down/input).
With “GATGATTGTTCTCCCAGCTGATGAATTAGTATTATCGAGTAAACAAATTTTCCTAATCTTTCTGTTCAAGCGCCATCTAC” the binding signal was 1.75 RPM ratio (pull-down/input).
In the case of “GATGATTGTTCTCCCAGCTGATGAATTTTAGGGGTCGAGTAAACAAATTTTCCTAATCTTTCTGTTCAAGCGCCATCTAC”, the binding signal is reported as 0.805 RPM ratio (pull-down/input).
For “GATGATTGTTCTCCCAGCTGATGAATTACTAATGTCGAGTAAACAAATTTTCCTAATCTTTCTGTTCAAGCGCCATCTAC”, the binding signal was 1.28 RPM ratio (pull-down/input).
